Our source for the Potency and outcome values is PubChem BioAssay (Tox21).

The nature of experiment [1]: A CellTox Green Cytotoxicity Assay to monitor cytotoxicity in HEK293 cells - 32 hour (AID 1224881). Note: nearly all actives have a fitted effect of over 40% in size. Note: potency is the fitted concentration of half-maximal effect. The essentials: (§1)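 Seeding of HEK293 cells together with cytotoxicity dye preceded a 5 h incubation at 37 C/5% CO2. Test compounds in DMSO were then added and fluorescence monitored across 40 h.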
A short description of experiment [2]: A CellTox Green Cytotoxicity Assay to monitor cytotoxicity in HepG2 cells - 0 hour (AID 1224882). Note: nearly all actives have a fitted effect of over 35% in size. Note: potency is the fitted concentration of half-maximal effect. The method in brief: (§2)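 Nonlytic assay: viable cells exclude the dye, so fluorescence scales with cell death. HepG2 at 600 cells/well, compounds added after 5 h, signal read across 40 h.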
Experiment [3] can be described thus: A CellTox Green Cytotoxicity Assay to monitor cytotoxicity in HepG2 cells - 32 hour (AID 1224883). Note: nearly all actives have a fitted effect of over 50% in size. Note: potency is the fitted concentration of half-maximal effect. The method in brief: as §2
Experiment [4] is described as follows: A CellTox Green Cytotoxicity Assay to monitor cytotoxicity in HEK293 cells - 8 hour (AID 1224884). Note: nearly all actives have a fitted effect of over 35% in size. Note: potency is the fitted concentration of half-maximal effect. The method in brief:
as §1

Experiment [5] in a line: qHTS RealTime-Glo MT Cell Viability Assay in HEK293 cells - 24 hour (AID 1224886). Note: nearly all actives have a fitted effect of over 50% in size. Note: potency is the fitted concentration of half-maximal effect. The essentials:
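Homogeneous bioluminescent viability format in HEK293 cells (600 cells/well). Following 5 h at 37 C/5% CO2, 23 nL compound was pintooled; the signal was measured repeatedly during 40 h incubation.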

Experiment [6] in a line: A CellTox Green Cytotoxicity Assay to monitor cytotoxicity in HEK293 cells - 16 hour (AID 1224888). Note: nearly all actives have a fitted effect of over 35% in size. Note: potency is the fitted concentration of half-maximal effect. The essentials:
as §1

Experiment [7] in a line: A CellTox Green Cytotoxicity Assay to monitor cytotoxicity in HepG2 cells - 8 hour (AID 1224890). Note: nearly all actives have a fitted effect of over 45% in size. Note: potency is the fitted concentration of half-maximal effect. The essentials: as §2
Experiment [8] can be described thus: qHTS assay to identify small molecule antagonists of the estrogen receptor alpha (ER-alpha) signaling pathway using the BG1 cell line in the presence of 0.1 nM 17-beta-estradiol - cell viability counter screen (AID 1259241). Note: nearly all actives have a fitted effect of over 40% in size. Note: potency is the fitted concentration of half-maximal effect. The method in brief: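 VM7Luc4E2, 4,000 cells/well, phenol red-free medium + 10% charcoal-stripped FBS; 24 hr plating; cpd + 0.1 nM E2 final, 22 hr 37C/5% CO2; CellTiter-Fluor 30 min, fluorescence.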

Experiment [9] in a line: qHTS assay to identify small molecule antagonists of the androgen receptor (AR) signaling pathway using the MDA cell line in the presence of 0.5 nM R1881 - cell viability counter screen (AID 1259242). Note: nearly all actives have a fitted effect of over 45% in size. Note: potency is the fitted concentration of half-maximal effect. The method in brief: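 R1881 at 0.5 nM final stimulated MDA-kb2 cells during 16 hr compound treatment at 37C. Cytotoxicity read: CellTiter-Fluor fluorescence after 30 min.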

Experiment [10] can be described thus: qHTS assay to identify small molecule HDAC inhibitors (AID 1259364).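 Note: wild-type HCT-116 cells with endogenous class I/II HDAC activity; top concentration of the series differs between compounds; nearly all actives have a fitted effect of over 45% in size.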 The method in brief:
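Relative class I and II HDAC activity is taken from the luminogenic signal in HCT-116 cells, with compound exposure 2 hr and reagent development 30 min at room temperature.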

Experiment [11] is described as follows: qHTS assay to identify small molecule agonists of the sonic hedgehog signaling (Shh) pathway - cell viability counter screen (AID 1259366). Note: nearly all actives have a fitted effect of over 50% in size. Note: potency is the fitted concentration of half-maximal effect. The method in brief: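 Cytotoxicity counter screen run in the same wells as the Shh reporter assay. NIH/3T3 cells carrying a Gli1 response element–driven luciferase were treated with DMSO-dissolved compounds for 24hr, and live-cell protease activity was measured with CellTiter-Fluor.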

Experiment [12] is described as follows: qHTS assay to identify small molecule antagonists of the sonic hedgehog signaling (Shh) pathway - cell viability counter screen (AID 1259367). Note: nearly all actives have a fitted effect of over 55% in size. Note: potency is the fitted concentration of half-maximal effect. The method in brief: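 After a 4 hr settling period, 3T3 Gli1-Luc cells were treated with DMSO-dissolved chemicals and conditioned medium, kept 24 hr at 37C in 5% CO2, and assayed for viability by CellTiter-Fluor fluorescence following 1 hr reagent incubation.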

A short description of experiment [13]: qHTS assay to identify small molecule agonists of the sonic hedgehog signaling (Shh) pathway (AID 1259368; calls by dose curve;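 note: NIH/3T3-derived 3T3Gli1-Luc cells carrying a stable Gli1-driven firefly luciferase reporter; series mostly up to about 92 µM; nearly all actives have a fitted effect of over 15% in size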). The method in brief:
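Mouse fibroblast (NIH/3T3) reporter cells with stably integrated Gli1-Luc were treated 24 hr with compound; firefly luciferase luminescence served as the read-out.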

A short description of experiment [14]: qHTS RealTime-Glo MT Cell Viability Assay in HEK293 cells - 8 hour (AID 1224887). Note: top concentration of the series differs between compounds; nearly all actives have a fitted effect of over 50% in size. The essentials: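 Tox21 screen in HEK293 using RealTime-Glo MT chemistry, with cells and reagent co-dispensed. Luminescence proportional to viable cell number was captured at intervals during 40 h compound exposure at 37 C.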
Experiment [15] is described as follows: qHTS RealTime-Glo MT Cell Viability Assay in HepG2 cells - 0 hour (AID 1224889). Note: nearly all actives have a fitted effect of over 50% in size. The method in brief:
(§3)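 Cell number in HepG2 cultures estimated from NanoLuc luminescence generated by metabolic reduction of a prosubstrate by living cells. The homogeneous, nonlytic format allowed repeated reads at 0, 8, 16, 24, 32 and 40 h of compound exposure.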

The target in experiment [16] is Estrogen receptor (Homo sapiens) (UniProt P03372). The experiment can be described thus: qHTS assay to identify small molecule antagonists of the estrogen receptor alpha (ER-alpha) signaling pathway using the BG1 cell line in the presence of 0.1 nM 17-beta-estradiol (AID 1259244). Note: nearly all actives have a fitted effect of over 50% in size. Note: potency is the fitted concentration of half-maximal effect. The essentials:
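VM7Luc4E2; 4xERE-luciferase; 0.1 nM E2 final; 22 h co-incubation, 37C; ONE-Glo luminescence after 30 min at room temperature.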

The nature of experiment [17]: qHTS assay to identify small molecule HDAC inhibitors - cell viability counter screen (AID 1259365). The essentials:
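Luminescence from CellTiter-Glo, developed 30min at room temperature, reports viability of wild-type HCT-116 cells treated 2hr with compounds at 37 C and 5% CO2 after overnight plating.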

Experiment [18] can be described thus: qHTS RealTime-Glo MT Cell Viability Assay in HepG2 cells - 16 hour (AID 1224885). Note: nearly all actives have a fitted effect of over 50% in size. The method in brief:
as §3

Experiment [19] in a line: qHTS assay to identify small molecule phospholipidosis (PLD) inducers (AID 1259344; active = well fitted curve in the direction sought with a large enough effect; an effect the other way counts as inactive or inconclusive). The essentials:
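HepG2 cells grown on collagen I take up LipidTOX Red while exposed to compound for 24 h; after fixation they are imaged at 20x and pit metrics are extracted.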

For experiment [20], the target named is Androgen receptor (Homo sapiens) (UniProt P10275). Nature of the experiment: qHTS assay to identify small molecule antagonists of the androgen receptor (AR) signaling pathway using the MDA cell line in the presence of 0.5 nM R1881 (AID 1259243). The essentials:
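We exposed MDA-kb2 cells to compounds under 0.5 nM R1881 stimulation for 16 hr at 37C and quantified MMTV-driven luciferase by luminescence.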

Unmarked numbers belong to inactive results. Records with an inconclusive call do not appear. The source made the active and inactive calls. Unless noted, calls come from the whole dose curve; as a rule, active = well fitted curve in the direction sought with a large enough effect in the repeat runs; inconclusive = weak or mixed curves; inactive = no such curve, though single readings can be large; an effect the other way counts as inactive or inconclusive.

Sequence of Estrogen receptor (Homo sapiens) (P03372 whole entry, looked up): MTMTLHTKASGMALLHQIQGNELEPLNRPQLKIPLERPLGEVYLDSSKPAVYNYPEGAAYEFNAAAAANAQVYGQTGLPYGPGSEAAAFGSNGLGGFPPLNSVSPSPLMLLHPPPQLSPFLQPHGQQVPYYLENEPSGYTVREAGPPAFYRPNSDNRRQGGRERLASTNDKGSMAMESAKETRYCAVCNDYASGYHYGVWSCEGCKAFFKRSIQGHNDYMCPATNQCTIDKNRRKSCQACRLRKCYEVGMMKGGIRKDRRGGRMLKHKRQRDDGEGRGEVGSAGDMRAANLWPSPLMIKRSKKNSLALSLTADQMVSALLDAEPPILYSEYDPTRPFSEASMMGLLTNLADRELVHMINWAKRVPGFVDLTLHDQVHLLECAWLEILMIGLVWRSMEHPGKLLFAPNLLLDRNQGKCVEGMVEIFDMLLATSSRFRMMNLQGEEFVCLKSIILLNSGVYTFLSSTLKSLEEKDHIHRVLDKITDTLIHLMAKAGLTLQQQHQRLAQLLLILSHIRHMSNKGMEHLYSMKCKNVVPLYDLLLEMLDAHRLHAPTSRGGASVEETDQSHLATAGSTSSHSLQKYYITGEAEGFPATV
Sequence of Androgen receptor (Homo sapiens) (P10275 whole entry, looked up): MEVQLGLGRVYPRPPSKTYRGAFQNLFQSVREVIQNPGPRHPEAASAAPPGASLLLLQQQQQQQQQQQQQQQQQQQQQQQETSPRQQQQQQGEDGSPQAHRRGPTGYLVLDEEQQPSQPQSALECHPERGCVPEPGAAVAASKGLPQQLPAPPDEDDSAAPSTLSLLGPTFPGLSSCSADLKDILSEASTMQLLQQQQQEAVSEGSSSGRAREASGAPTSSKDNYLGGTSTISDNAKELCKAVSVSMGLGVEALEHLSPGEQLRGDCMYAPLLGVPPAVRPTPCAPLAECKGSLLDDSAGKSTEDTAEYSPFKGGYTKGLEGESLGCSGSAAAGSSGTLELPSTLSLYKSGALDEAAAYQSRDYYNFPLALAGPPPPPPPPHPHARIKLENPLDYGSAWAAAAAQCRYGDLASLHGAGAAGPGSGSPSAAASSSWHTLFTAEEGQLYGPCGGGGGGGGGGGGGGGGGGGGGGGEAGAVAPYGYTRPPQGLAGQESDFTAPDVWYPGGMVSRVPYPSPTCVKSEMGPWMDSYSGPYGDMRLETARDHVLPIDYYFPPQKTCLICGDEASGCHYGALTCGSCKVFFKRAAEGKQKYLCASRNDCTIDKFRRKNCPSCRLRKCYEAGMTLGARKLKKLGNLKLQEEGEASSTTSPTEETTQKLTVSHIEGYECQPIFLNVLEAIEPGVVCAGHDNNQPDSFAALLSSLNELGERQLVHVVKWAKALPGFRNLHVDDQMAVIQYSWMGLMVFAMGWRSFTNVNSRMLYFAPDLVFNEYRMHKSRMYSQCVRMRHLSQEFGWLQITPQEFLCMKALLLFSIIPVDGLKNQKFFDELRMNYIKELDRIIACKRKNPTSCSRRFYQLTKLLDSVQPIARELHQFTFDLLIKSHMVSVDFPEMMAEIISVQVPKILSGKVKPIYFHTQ

With `CCN(CC)c1ccc2c(-c3ccccc3C(=O)O)c3ccc(=[N+](CC)CC)cc-3oc2c1`, the Potency in experiment [1] is 24.5 µM (active); in experiment [2], 21.9 µM (active); in experiment [3], 24.5 µM (active); in [4] it was 24.5 µM (active); in experiment [5], 24.5 µM (active); in [6], 24.5 µM (active). Besides, the Potency in [7] was 24.5 µM (active); in experiment [8], 8.63 µM (active); in experiment [9], 10.9 µM (active); in experiment [11] it was 4.33 µM (active); in experiment [12], 3.44 µM (active). The Potency entry in experiment [10] was “inactive”. Besides, the compound was classed as inactive in [13].
With `Cc1oc2c(NC(=O)c3c(Cl)cccc3Cl)cccc2c1C(C)(C)O`, the Potency entry in [1], in experiment [2], in experiment [4], in [14], in [6] and in experiment [15] was “inactive” throughout. Moreover, the Potency result in [7], in experiment [8], in experiment [10], in experiment [17], in experiment [11] and in [12] was “inactive” each time. The Potency is 49 µM (active) in [3] and 13.7 µM (active) in experiment [16]. The call in [13] was inactive.
For `CN(C)CCCN1c2ccccc2Sc2ccccc21`, the Potency result in experiment [1], in experiment [2], in [18], in experiment [5], in [14] and in experiment [6] was “inactive” throughout. For the same compound, the Potency result in experiment [7], in experiment [8], in experiment [9], in experiment [10] and in experiment [17] was “inactive” throughout. For the same compound, in [3], the Potency is 23.9 µM (active). Also, the call in experiment [13] was inactive.
Consider `Nc1c(CC(=O)O)cccc1C(=O)c1ccc(Br)cc1`, for which the Potency entry in experiment [1], in experiment [2], in experiment [3], in experiment [18], in [5] and in experiment [6] was “inactive” in each case. The Potency result in experiment [15], in [7], in [8], in experiment [9], in experiment [16] and in experiment [19] was “inactive” throughout. The Potency entry in experiment [10], in experiment [11] and in [12] was “inactive” throughout. Also, the result in [13] was inactive.
With `CC(C)O.CC(C)O.CCOC(=O)/C=C(\C)O.CCOC(=O)/C=C(\C)O.[Ti]`, the Potency entry in experiment [1], in experiment [2], in experiment [3], in experiment [18], in experiment [5] and in experiment [14] was “inactive” each time. Further, the Potency entry in experiment [6], in [15], in experiment [7], in [8], in experiment [9] and in experiment [10] was “inactive” in each case. Besides, the Potency entry in experiment [17], in experiment [11] and in [12] was “inactive” each time. Also, the outcome in [13] was inactive.
As for `CCC(Cl)CCC(Cl)C(Cl)CC(Cl)C(Cl)C(Cl)CCl` (configuration not stated), the Potency entry in experiment [1], in experiment [2], in [3], in experiment [18], in experiment [5] and in [14] was “inactive” throughout. Besides, the Potency result in experiment [6], in [15], in experiment [8], in experiment [9], in experiment [10] and in [17] was “inactive” in each case. Also, the Potency result in [11] and in experiment [12] was “inactive” in each case. The compound was called inactive in [13].
Regarding `CCN(CC)CCOC(=O)C(c1ccccc1)C1CCCCC1` (configuration not stated), the Potency in experiment [1] and in [3] was 23.9 µM (active) throughout. Moreover, the Potency result in [2], in experiment [4], in experiment [6], in experiment [15], in [9] and in [16] was “inactive” in each case. Moreover, the Potency result in [19] and in experiment [10] was “inactive” each time. The result in experiment [13] was inactive.
On to `O[C@@H](COc1cccc2ncccc12)CN1CCN(C2c3ccccc3[C@@H]3[C@H](c4ccccc42)C3(F)F)CC1` (some centres not stated), for which the Potency result in experiment [1], in experiment [2], in experiment [3], in experiment [4], in [15] and in [7] was “inactive” in each case. For the same compound, the Potency result in [8], in experiment [9], in experiment [16], in [10] and in [17] was “inactive” each time. Besides, in [20], the Potency is 13.3 µM (active). The compound was called inactive in experiment [13].
